Screens: PubChem, Broad Institute
C diff growth – C. difficile growth inhibitors, primary screen, HTS; AID 1259249, 2017; hit rate 0.25% among 86,000; Clostridium difficile clinical isolate growth, OD600, 24 h; active compounds read low; growth activity, negative = inhibition, % at 16 µg/mL (by protocol);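 active means mean growth activity at or below -80% and every replicate also at or below -80%; inconclusive means mean at or below -80% but some replicate above -80%; inactive means mean growth activity above -80%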;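 further: 0% = DMSO wells and -100% = levofloxacin 16 µg/mL wells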
T cruzi growth-1 – T. cruzi intracellular proliferation inhibitors, primary screen, cell-based, beta-gal Tulahuen parasites, NIH3T3 host, luminescence; T. cruzi beta-gal in NIH3T3, GalScreen luminescence, 90 h; inhibition, % at 8.34 µM; hit rate 5.9% among 77,000;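 active means mean inhibition above about 93%, with at least 55% of replicates each passing it, limit read from the data, passing the limit was not always enough; inconclusive means only one of those two conditions holds; inactive means neither condition holds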
Pf Dd2 growth – P. falciparum Dd2 growth inhibitors, primary screen, SYBR Green fluorescence, single dose replicates | 72 h; active compounds read low | activity change, % at 10 µM | hit rate 2.3% among 94,000 | AID 1159554, 2015; in the data active means activity change below about -80%; inconclusive means no clear call, values can overlap the other calls
T cruzi growth-2 – T. cruzi intracellular proliferation inhibitors, confirmation, cell-based, NIH3T3 host, beta-gal parasite, luminescence, cherry-pick; T. cruzi beta-gal in NIH3T3, GalScreen luminescence, 90 h; hit rate 72% among 5,600; inhibition, % at 8.35 µM; shares compounds with T cruzi growth-1;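 active means mean replicate inhibition above about 95% and at least 55% of replicates individually reaching it, limit read from the data; inconclusive means only one of the two criteria is met; inactive means neither criterion is met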
T cruzi growth-3 – inhibitors of intracellular T. cruzi replication, confirmation, NIH3T3 host cells, beta-gal parasites, cherry-pick, set 2; shares compounds with T cruzi growth-1; T. cruzi beta-gal in NIH3T3, GalScreen luminescence, 90 h; inhibition, % at 2.09 µM; hit rate 21% among 5,600; AID 651740, 2012;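 active means mean inhibition above about 95%, with at least 55% of replicates also reaching it, limit read from the data; inconclusive means meets just one of the two conditions; inactive means meets neither condition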;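 further: plate controls were neutral control median for no effect and positive control median for full effect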
3T3 cytotox – cytotoxicity in mouse NIH/3T3 fibroblasts, confirmation, cytotoxicity control for T. cruzi proliferation inhibitor project, cell-based, cherry-pick, single point | shares compounds with T cruzi growth-1 | NIH/3T3 viability, CellTiter-Glo ATP luminescence, 90 h | cytotoxicity (signal decrease), % at 8.35 µM | hit rate 14% among 5,600;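 active means mean signal decrease across replicates above about 35% based on untreated-well scatter, with enough replicates individually passing, limit read from the data; inconclusive means no rule stated though some were filed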;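 further: 0% = median of neutral control wells and 100% = median of positive control wells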
NIH3T3 tox 2 – NIH/3T3 fibroblast cytotoxicity, confirmation, cytotoxicity control, cell-based, cherry-pick, single point, set 2 | hit rate 56% among 5,600 | NIH/3T3 viability, CellTiter-Glo ATP luminescence, 90 h | shares compounds with T cruzi growth-1 | inhibition, % at 24.9 µM;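 active means mean loss of cell viability signal at or above a set limit, and enough replicates individually reaching it; inconclusive means meets only the mean limit or only the replicate share; inactive means meets neither condition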;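 further: 0% = median of neutral control wells and 100% = median of positive control wells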
* hit, by the source's call; ? = inconclusive; nt = not tested or not shown; ! = a repeat was not active. In the library only some 6.8% were active in any assay of this set; here they are far more common.

SMILES	C diff growth	T cruzi growth-1	Pf Dd2 growth	T cruzi growth-2	T cruzi growth-3	3T3 cytotox	NIH3T3 tox 2
CO[C@H]1CN(C)C(=O)c2ccc(NC(=O)C3CC3)cc2OC[C@@H](C)N(Cc2ccccc2)C[C@H]1C	nt	25	-15	nt	nt	nt	nt
N#C[C@H]1[C@H](c2ccc(C#CC3CCCC3)cc2)[C@@H](CO)N1C(=O)Nc1ccc(F)cc1	6	93	-38	nt	nt	nt	nt
C[C@@H]1CN([C@@H](C)CO)C(=O)c2cc(C3=CCCC3)cnc2O[C@@H]1CN(C)C(=O)Nc1ccc(C(F)(F)F)cc1	32	?	-30	108*	88	?	104*
O=S(=O)(c1ccccc1)N1CCCCN2[C@H](CO)[C@H](c3ccc(-c4ccccc4F)cc3)[C@H]2C1	66	83	-28	nt	nt	nt	nt
C[C@H](CO)N1C[C@H](C)[C@H](CN(C)Cc2cncnc2)Oc2cc(-c3ccncc3)ccc2S1(=O)=O	3	?	13	79	79	46*	49*
N#Cc1ccc(-c2ccc3c(c2)[C@@H]2[C@@H](CCN2C(=O)C2CC2)[C@H](CO)N3)cc1	-13	97*	15	106*	83	-2	15
C[C@@H]1CN([C@@H](C)CO)C(=O)c2cc(NS(=O)(=O)c3ccccc3)ccc2O[C@@H](C)CCCCO[C@@H]1CN(C)C(=O)Nc1ccc(C(F)(F)F)cc1	2	?	-76	104*	74	20	43*
COc1cccc(-c2ccc3c(c2)[C@@H]2[C@@H](CCN2S(=O)(=O)c2ccccc2F)[C@@H](CO)N3)c1	22	?	11	98*	105*	28	101*
CCCNC(=O)N1[C@H](C#N)[C@H](c2ccc(-c3ccc(C(=O)N(C)C)cc3)cc2)[C@@H]1CO	-5	67	-54	nt	nt	nt	nt
O=C(Nc1cccc(F)c1)N1CCCCN2[C@H](CO)[C@@H](c3ccc(C#Cc4ccccc4)cc3)[C@@H]2C1	-3	88	-18	nt	nt	nt	nt
C[C@@H]1CCCCO[C@H](CN(C)S(=O)(=O)c2ccc(Cl)cc2)[C@@H](C)CN([C@@H](C)CO)C(=O)c2cc(NS(=O)(=O)c3cn(C)cn3)ccc2O1	-1	31	-52	nt	nt	nt	nt
CO[C@@H]1CN(C)C(=O)c2ccc(NC(C)=O)cc2OC[C@@H](C)N(Cc2cccnc2)C[C@H]1C	-3	nt	-35	nt	nt	nt	nt
C[C@@H]1CCCCO[C@@H](CN(C)C(=O)CCC(F)(F)F)[C@@H](C)CN([C@H](C)CO)C(=O)c2cc(N(C)C)ccc2O1	-1	99*!	-14	61	10	1	-52
C[C@@H]1CCCCO[C@H](CN(C)C(=O)CCCN(C)C)[C@H](C)CN([C@H](C)CO)C(=O)c2cc(NC(=O)C3CCCCC3)ccc2O1	1	-5	11	nt	nt	nt	nt
C[C@@H]1CN([C@@H](C)CO)C(=O)c2cc(C3=CCCC3)cnc2O[C@H]1CN(C)Cc1ccccn1	-4	-165	5	nt	nt	nt	nt
COc1ccccc1C#Cc1ccc([C@@H]2[C@@H](C#N)N(C(=O)C3CCC3)[C@H]2CO)cc1	1	97*	-73	104*	111*	-24	6
C[C@@H]1CCCCO[C@@H](CN(C)CC2CCCCC2)[C@H](C)CN([C@H](C)CO)C(=O)c2cc(NC(=O)NC3CCCCC3)ccc2O1	nt	106*	-73	104*	84	3	107*
COCC(=O)Nc1ccc2c(c1)[C@H]1C[C@@H](CC(=O)NCc3ccccc3F)O[C@@H](CO)[C@H]1O2	nt	14	-2	nt	nt	nt	nt
COc1ccc2c3c(n(C)c2c1)[C@@H](CO)N(Cc1ccccc1)CC31CCN(C(=O)C2CC2)CC1	1	nt	-72	nt	nt	nt	nt
C[C@H](CO)N1C[C@H](C)[C@@H](CN(C)Cc2ccc(-c3ccccc3)cc2)Oc2ccc(NS(=O)(=O)c3ccccc3)cc2C1=O	29	34	11	nt	nt	nt	nt
CNC[C@H]1Oc2ncc(C#CCC(C)C)cc2C(=O)N([C@H](C)CO)C[C@H]1C	4	105*	-57	106*	89	5	22
COc1ccccc1-c1ccc([C@H]2[C@@H](CO)N(C(C)=O)[C@H]2CN(C)C(C)=O)cc1	-6	nt	4	nt	nt	nt	nt
C[C@@H]1CN([C@H](C)CO)S(=O)(=O)c2ccc(-c3cccc(C#N)c3)cc2O[C@H]1CN(C)C(=O)Nc1ccccc1F	0	88	-52	nt	nt	nt	nt
C[C@@H]1CN([C@H](C)CO)C(=O)c2cc(NC(=O)NC3CCCCC3)ccc2O[C@@H](C)CCCCO[C@@H]1CN(C)Cc1ccc2c(c1)OCO2	3	75	nt	nt	nt	nt	nt
COc1ccc(NC(=O)Nc2cccc3c2O[C@H](CN(C)S(=O)(=O)c2ccccc2)[C@H](C)CN([C@H](C)CO)C3=O)cc1	-10	5	-22	nt	nt	nt	nt
SMILES	C diff growth	T cruzi growth-1	Pf Dd2 growth	T cruzi growth-2	T cruzi growth-3	3T3 cytotox	NIH3T3 tox 2
CC(C)NC(=O)N(C)C[C@H]1Oc2ccc(NS(=O)(=O)c3ccc(Cl)cc3)cc2C(=O)N([C@H](C)CO)C[C@@H]1C	0	-25	25	nt	nt	nt	nt
CN(C)C(=O)c1ccc(-c2ccc3c(c2)[C@H]2[C@H](CCN2S(=O)(=O)c2cn(C)cn2)[C@@H](CO)N3)cc1	-3	71	-44	nt	nt	nt	nt
C[C@@H]1CCCCO[C@@H](CN(C)Cc2ccc(Cl)c(Cl)c2)[C@H](C)CN([C@@H](C)CO)C(=O)c2cc(NC(=O)Nc3cccc4ccccc34)ccc2O1	-2	126*	-48	110*	112*	16	1
OC[C@H]1[C@@H](c2ccc(C3=CCCC3)cc2)[C@@H]2CN(Cc3ccncc3)CCCCN12	0	57	8	nt	nt	nt	nt
CC(=O)N1CCCCN2[C@H](CO)[C@@H](c3ccc(-c4cccc(C)c4)cc3)[C@H]2C1	-12	-7	25	nt	nt	nt	nt
CCC(=O)N1CC2(CN(C(=O)Nc3ccc(F)cc3)C2)c2c([nH]c3cc(OC)ccc23)[C@H]1CO	6	nt	-52	nt	nt	nt	nt
O=C(C[C@@H]1CC[C@@H]2[C@H](COC[C@@H](O)CN2S(=O)(=O)c2cccc(Cl)c2)O1)Nc1ccccc1	3	25	2	nt	nt	nt	nt
C[C@@H]1CN([C@@H](C)CO)C(=O)c2cc(C3=CCCCC3)cnc2O[C@H]1CN(C)C(=O)c1cccc(F)c1	-7	57	-6	nt	nt	nt	nt
C[C@H](CO)N1C[C@H](C)[C@@H](CN(C)S(=O)(=O)c2ccccc2)Oc2ccc(NS(=O)(=O)c3ccc(Cl)cc3)cc2C1=O	-14	6	-43	nt	nt	nt	nt
COc1ccccc1NC(=O)N1CCCCN2[C@H](CO)[C@@H](c3ccc(C#Cc4ccccc4)cc3)[C@H]2C1	1	112*	-73	102*	102*	119*	105*
